Assay results published in PubChem BioAssay (NCI).
The panel holds about 83,000 compounds, 20% with a hit somewhere; the sample as a whole holds those more often.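 Each cell line was grown in a 96-well plate and treated with one concentration of compound for 48 hours. Values below 10 were considered active.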 Calls of active or inactive are those of the source.

Experiments:
Assay in all cases: NCI-60 one-dose screen, 48 h (100 = growth as untreated, 0 = no growth, -100 = all killed)
Details in all cases: 10 µM unless noted
NCI-H23 lung = tested on: NCI-H23 lung
NCI-H226 lung = tested on: NCI-H226 lung
NCI-H322M lung = tested on: NCI-H322M lung
HOP-62 NSCLC = tested on: HOP-62 NSCLC
NCI-H460 lung = tested on: NCI-H460 lung
HOP-92 NSCLC = tested on: HOP-92 NSCLC
NCI-H522 lung = tested on: NCI-H522 lung
A549/ATCC NSCLC = tested on: A549/ATCC NSCLC
786-0 renal = tested on: 786-0 renal
COLO 205 colon = tested on: COLO 205 colon

Measured: growth

CCCC/C(=C\c1ccc(O)c(O)c1)C(=O)NC(Cc1ccccc1)C(=O)C(=O)NCCc1ccc(OC)cc1 (stereo not given)
inactive: NCI-H23 lung 92.2% | NCI-H226 lung 92.7% | NCI-H322M lung 100% | HOP-62 NSCLC 98.2% | NCI-H460 lung 102% | HOP-92 NSCLC 86.2% | NCI-H522 lung 87.7% | A549/ATCC NSCLC 103% | 786-0 renal 104% | COLO 205 colon 110%

C/C(=N\NC(=O)Nc1ccccc1)c1nnn(-c2ccc([N+](=O)[O-])cc2)c1C
inactive: NCI-H23 lung 94.7% | NCI-H226 lung 100% | NCI-H322M lung 99.1% | HOP-62 NSCLC 111% | NCI-H460 lung 108% | HOP-92 NSCLC 120% | NCI-H522 lung 99.9% | A549/ATCC NSCLC 107% | 786-0 renal 102% | COLO 205 colon 112%

O=C(CSc1nc2ccccc2c(=O)n1-c1ccc(Cl)c(Cl)c1)Nc1ccc(S(=O)(=O)Nc2ccc(Cl)nn2)cc1
inactive: NCI-H23 lung 91.6% | NCI-H226 lung 90.9% | NCI-H322M lung 91.7% | HOP-62 NSCLC 87.8% | NCI-H460 lung 99.4% | HOP-92 NSCLC 72.5% | NCI-H522 lung 90% | A549/ATCC NSCLC 91.9% | 786-0 renal 98.9% | COLO 205 colon 94.9%

CN1CCN(Cc2ccc(NC(=O)c3cncc(C#Cc4cnc5ccc(OCCCS(C)(=O)=O)nn45)c3)cc2C(F)(F)F)CC1
active: NCI-H23 lung -50.9% | NCI-H226 lung -60.1% | NCI-H322M lung -16.6% | HOP-62 NSCLC -47.7% | NCI-H460 lung -64.1% | HOP-92 NSCLC -27.3% | NCI-H522 lung -76% | A549/ATCC NSCLC -9.65% | 786-0 renal -16% | COLO 205 colon -66.9%

C#Cc1cc(OC)c(C(=O)Nc2ccc(F)cc2C(=O)Nc2cccc(S(=O)(=O)C(F)(F)F)c2)cn1
active: NCI-H23 lung -49.4% | HOP-92 NSCLC -65.7% | NCI-H522 lung -69.3% | A549/ATCC NSCLC -7.6% | 786-0 renal -78.7%
inactive: NCI-H226 lung 13.1% | NCI-H322M lung 88.9% | HOP-62 NSCLC 16.3% | NCI-H460 lung 26.6% | COLO 205 colon 52.2%

O=C(CSc1nnc(-c2ccc(Cl)cc2)n1-c1ccccc1)Nc1ccc(Cl)cc1
inactive: NCI-H23 lung 29.1% | NCI-H226 lung 16% | NCI-H322M lung 41.2% | HOP-62 NSCLC 82.8% | NCI-H460 lung 19.4% | NCI-H522 lung 39.5% | A549/ATCC NSCLC 21.5% | COLO 205 colon 90.2%
active: HOP-92 NSCLC -5.1% | 786-0 renal -50.2%

CCOc1cccc(/C(N)=N/C(N)=N/c2nc3ccccc3s2)c1
inactive: NCI-H23 lung 66.4% | NCI-H226 lung 78.6% | NCI-H322M lung 91% | NCI-H460 lung 70.4% | HOP-92 NSCLC 105% | NCI-H522 lung 94.3% | 786-0 renal 105% | COLO 205 colon 113%
active: HOP-62 NSCLC -38.7% | A549/ATCC NSCLC -20%

CC1CCN(CC(=O)Nn2c(COc3ccccc3)nc3ccccc3c2=O)CC1
inactive: NCI-H23 lung 91.7% | NCI-H226 lung 84.6% | NCI-H322M lung 95.4% | HOP-62 NSCLC 91.9% | NCI-H460 lung 90.6% | HOP-92 NSCLC 96.2% | NCI-H522 lung 75.4% | A549/ATCC NSCLC 90.9% | 786-0 renal 99% | COLO 205 colon 84.1%

COc1ccc(C2c3[nH]c4ccc(Cl)cc4c3CCN2c2oc(CO)nc2C#N)cc1 (stereo not given)
inactive: NCI-H23 lung 69.9% | NCI-H226 lung 60% | NCI-H322M lung 70.4% | HOP-62 NSCLC 53.5% | NCI-H460 lung 22.9% | HOP-92 NSCLC 53.3% | NCI-H522 lung 31.7% | A549/ATCC NSCLC 38.1% | 786-0 renal 64.6% | COLO 205 colon 40.5%

CN1CCN(Cc2ccc(/C=N/Nc3ccnc4cc(Cl)ccc34)cc2)CC1
inactive: NCI-H23 lung 89.2% | NCI-H226 lung 88.4% | NCI-H322M lung 87.5% | HOP-62 NSCLC 80.5% | NCI-H460 lung 83.1% | HOP-92 NSCLC 64.3% | NCI-H522 lung 101% | A549/ATCC NSCLC 83.7% | 786-0 renal 77.7% | COLO 205 colon 93.2%

COc1ccc(CC(C)=C(c2ccc(OCCN3CCCC3)cc2)c2ccc(OCCN3CCCC3)cc2)cc1
active: NCI-H23 lung -82.4% | NCI-H226 lung -69.2% | NCI-H322M lung -75.7% | HOP-62 NSCLC -66% | NCI-H460 lung -62.3% | HOP-92 NSCLC -82.4% | NCI-H522 lung -86% | A549/ATCC NSCLC -68.2% | 786-0 renal -79.3% | COLO 205 colon -61%

C=C(C)[C@@H]1CC[C@]2(C(=O)O)CC[C@]3(C)[C@H](CC[C@@H]4[C@@]5(C)C/C(=C/c6ccccn6)C(=O)C(C)(C)[C@@H]5CC[C@]43C)[C@@H]12
inactive: NCI-H23 lung 38.6% | NCI-H226 lung 39.9% | NCI-H322M lung 44.3% | HOP-62 NSCLC 36.3% | NCI-H460 lung 16.1% | HOP-92 NSCLC 34.7% | NCI-H522 lung 24.1% | A549/ATCC NSCLC 16.5% | 786-0 renal 51.1% | COLO 205 colon 54.7%

Cc1ccc(C(=O)Nc2ccc(CNCCN3CCNCC3)c(C(F)(F)F)c2)cc1C#Cc1cnc2cccnn12
inactive: NCI-H226 lung 97.1% | NCI-H322M lung 55.3% | A549/ATCC NSCLC 16%
active: NCI-H23 lung 4.87% | HOP-62 NSCLC -48.8% | NCI-H460 lung -44.9% | HOP-92 NSCLC -28.2% | NCI-H522 lung -33.9% | 786-0 renal -70.2% | COLO 205 colon -53.2%

COc1ccccc1/C=C1\Oc2ccc(O)c(O)c2C1=O
inactive: NCI-H23 lung 93.2% | NCI-H226 lung 110% | NCI-H322M lung 102% | HOP-62 NSCLC 99.9% | NCI-H460 lung 101% | HOP-92 NSCLC 103% | NCI-H522 lung 89.1% | A549/ATCC NSCLC 101% | 786-0 renal 94.1% | COLO 205 colon 116%

Fc1cc(F)cc(NNC(=S)c2ccccc2)c1
active: HOP-92 NSCLC -16.7%
inactive: NCI-H23 lung 23.1% | NCI-H226 lung 49.7% | NCI-H322M lung 73.4% | HOP-62 NSCLC 58.4% | NCI-H460 lung 21.9% | NCI-H522 lung 37% | A549/ATCC NSCLC 31% | 786-0 renal 53.3% | COLO 205 colon 108%

CCCN1C=C/C(=C\C(=O)n2ccc3ccccc32)c2ccccc21
inactive: NCI-H23 lung 72.9% | NCI-H226 lung 75.1% | NCI-H322M lung 80.2% | HOP-62 NSCLC 94.6% | NCI-H460 lung 94.5% | HOP-92 NSCLC 47.9% | NCI-H522 lung 78.4% | A549/ATCC NSCLC 84.9% | 786-0 renal 103% | COLO 205 colon 96.4%

Cc1ccc(NC(=O)Nc2nc3ccc([N+](=O)[O-])cc3s2)cc1
inactive: COLO 205 colon 48.8%
active: NCI-H23 lung -4.55% | NCI-H226 lung 6.4% | NCI-H322M lung 4.58% | HOP-62 NSCLC -4.29% | NCI-H460 lung 3.09% | HOP-92 NSCLC -33% | NCI-H522 lung -10.6% | A549/ATCC NSCLC 4.97% | 786-0 renal 8.32%

Cc1ccc(/C(N)=N/C(N)=N/c2nc3ccccc3s2)cc1
inactive: NCI-H23 lung 48.9% | NCI-H226 lung 63.2% | NCI-H322M lung 91.3% | NCI-H460 lung 75.7% | HOP-92 NSCLC 122% | NCI-H522 lung 100% | A549/ATCC NSCLC 19.6% | 786-0 renal 109% | COLO 205 colon 120%
active: HOP-62 NSCLC -42.4%

CCOC(=O)c1cccc(NC2=C(Cl)C(=O)C(C)=C(C)C2=O)c1
inactive: NCI-H23 lung 91.9% | NCI-H226 lung 100% | NCI-H322M lung 105% | HOP-62 NSCLC 103% | NCI-H460 lung 101% | HOP-92 NSCLC 54.2% | NCI-H522 lung 95% | A549/ATCC NSCLC 102% | 786-0 renal 105% | COLO 205 colon 122%

COc1cc2oc(-c3cccc(NC(=O)[C@@H](N)C(C)C)c3)cc(=O)c2c(OC)c1OC
inactive: NCI-H23 lung 103% | NCI-H226 lung 107% | NCI-H322M lung 102% | HOP-62 NSCLC 103% | NCI-H460 lung 103% | HOP-92 NSCLC 91.9% | NCI-H522 lung 92.7% | A549/ATCC NSCLC 94.6% | 786-0 renal 87.1% | COLO 205 colon 111%

COc1cc2cc(Oc3ccc(NC(=O)c4cc(C(F)(F)F)cc(C(F)(F)F)c4)cc3)c(C)nc2cc1OCCN1CCOCC1
inactive: NCI-H23 lung 66.9% | NCI-H226 lung 70.3% | NCI-H322M lung 98% | HOP-62 NSCLC 88.6% | NCI-H460 lung 61.6% | HOP-92 NSCLC 44.8% | NCI-H522 lung 58.1% | A549/ATCC NSCLC 61.4% | 786-0 renal 25.3% | COLO 205 colon 66.7%

CCCCCCCCCCCC(=O)NC(C)(C)C(=O)N1CCCC1C(=O)NC(C)(C)C(=O)NC(C)(C)C(=O)N1CCCC1C(=O)NC(C)(C)C(=O)NC(C)(C)C(=O)N1CCCC1C(=O)NC(C)C(=O)NCCC(=O)NC(C)C(=O)NC(C)(C)C(=O)NC(C)(C)C(=O)NC(C)(C)C(=O)NCCC(=O)NC(C)(C)C(=O)NC(C)(C)C(=O)NC(C)(C)C(=O)NC(C)C(=O)NCCC(=O)O (stereo not given)
active: NCI-H23 lung -92.9% | NCI-H226 lung -61.8% | NCI-H322M lung -99.6% | HOP-62 NSCLC -93.3% | NCI-H460 lung -79.7% | HOP-92 NSCLC -96% | NCI-H522 lung -89.8% | A549/ATCC NSCLC -77.9% | 786-0 renal -96.3% | COLO 205 colon -89.2%

CC(C)(C)Nc1nc2c(OCCc3ccccc3)cccn2c1-c1ccc([N+](=O)[O-])cc1
inactive: NCI-H23 lung 62.4% | NCI-H226 lung 70.5% | NCI-H322M lung 64.7% | HOP-62 NSCLC 78.1% | NCI-H460 lung 60.8% | HOP-92 NSCLC 54.7% | NCI-H522 lung 41.4% | A549/ATCC NSCLC 53.5% | 786-0 renal 75.1% | COLO 205 colon 49%

CCNC(=O)Oc1ccc(/C(=C(/C)c2ccc(OC)cc2)c2ccc(OCCN3CCCCCC3)cc2)cc1
active: COLO 205 colon -41.1%
inactive: NCI-H23 lung 52.8% | NCI-H226 lung 87.4% | NCI-H322M lung 80.9% | HOP-62 NSCLC 31.9% | NCI-H460 lung 16.7% | HOP-92 NSCLC 49.5% | NCI-H522 lung 93.1% | A549/ATCC NSCLC 54.4% | 786-0 renal 35.5%

Cn1ncc2ncc(-c3ccc4ncc(C#N)c(N5CCc6cc(F)c(Cl)cc65)c4c3)cc21
active: HOP-92 NSCLC 7.43%
inactive: NCI-H23 lung 46.8% | NCI-H226 lung 24.7% | NCI-H322M lung 38.9% | HOP-62 NSCLC 22.3% | NCI-H460 lung 38.5% | NCI-H522 lung 20.3% | A549/ATCC NSCLC 27.8% | 786-0 renal 21.8% | COLO 205 colon 51.4%
